Compound activity (PubChem BioAssay)
MITF TRPM1 inh – inhibitors of MITF-driven TRPM1 promoter in melanoma cells. inhibition, % at 12.5 µM. 0.83% of 330,000 active. SK-MEL-5 TRPM1 promoter luciferase, 24 h. AID 488899;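 active = mean inhibition across replicates of 60% or more, whatever share of single replicates reaches that level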
Peg3 promoter – Peg3 promoter activity inhibition. HeLa PEG-Prom luciferase reporter, luminescence, overnight. inhibition, % at 20 µM. 1.7% of 360,000 active;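 active = inhibition of at least 50% at 20 µM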
EBV LMP1 NFkB – reduces LMP1-driven NF-kappaB luciferase signal; AID 504558; 0.69% of 350,000 active; LMP1-induced NF-kappaB luciferase reporter cells, luminescence; inhibition, % at 12.5 µM; in the data active = inhibition above about 41%
CF NFkB block – blocks PAF-induced NF-kB reporter in cystic fibrosis cells. KKLEB NF-kB-GFP reporter, GFP fluorescence overnight. inhibition, % at 5 µM. 0.86% of 360,000 active;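 active = at least 50% inhibition at 5 µM, scaled per plate between neutral and stimulator controls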;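 also: PAF is a Pseudomonas aeruginosa culture filtrate used as stimulus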
KKLEB tox – counter-screen for CF NF-kB inhibitors: cytotoxicity; KKLEB CF airway cells viability, ATPlite luminescence, overnight; active compounds read low; cells stimulated with P. aeruginosa culture filtrate; 0.36% of 360,000 active; activity change (cytotoxicity), % at 5 µM;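 active = corrected activity change at or below -50% at 5 µM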
Shn3 3UTR inh – inhibitors of Schnurri-3 3'UTR reporter in osteoblasts; Clone20 osteoblast Shn3 3'UTR firefly luciferase, 24 h; inhibition, % at 12.5 µM; 0.52% of 360,000 active;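 active = mean inhibition of at least 75% with every replicate also reaching 75%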
CF NFkB inh conf – confirmation of cystic fibrosis induced NF-kB inhibitors; shares compounds with CF NFkB block; 64% of 1,300 active; KKLEB CF airway cells, PAF-induced NF-kB-GFP fluorescence, overnight; inhibition, % at 5 µM; in the data active = inhibition above about 40%;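 also: stimulus PAF is a Pseudomonas aeruginosa filtrate and not platelet activating factor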
Of the large screens only hits and unclear results are named; the others gave an inactive call (follow-up assays come after a bar, where shown). Only some compounds are listed: those with a hit (about 2.9% of all), similar ones and a draw of the others.

O=C(NCc1cccnc1)c1csc([C@H]2C[C@H](O)[C@@H](CO)O2)n1	none (no result: MITF TRPM1 inh, EBV LMP1 NFkB)
COc1ccc(-n2c(C)cc3cc(OC(C)=O)ccc32)cc1	CF NFkB block 57 | CF NFkB inh conf 58
COc1ccc(-c2cc(=O)oc3cc(OC(=O)C4CCCCC4)c(Cl)cc23)cc1	CF NFkB block 88 | CF NFkB inh conf 93
COc1ccc2[nH]c3c(c2c1)CCN1C(=O)C(CC(=O)NCCC2=CCCCC2)C[C@H](C(=O)N2CCCCC2)[C@@]31CCc1ccccc1 (some centres undefined)	CF NFkB block 56 | CF NFkB inh conf 81
CC1(C)OC2CC3C4CC(F)C5=CC(=O)C=CC5(C)C4(F)C(O)CC3(C)C2(C(=O)CO)O1 (centres undefined)	CF NFkB block 75 | CF NFkB inh conf inactive
O=S(=O)(Oc1ccccc1)c1ccc(Cl)c(Cl)c1	none
O=C(Nc1ccc2c(c1)OCO2)c1cc(C2CCCCN2S(=O)(=O)c2ccccc2)on1 (centres undefined)	none (no result: MITF TRPM1 inh, EBV LMP1 NFkB)
COC(=O)c1ccc2c(c1)C(C)(C)C(/C=C/c1ccccc1O)=[N+]2C	MITF TRPM1 inh 105, Peg3 promoter 105, CF NFkB block 64, Shn3 3UTR inh 97 | CF NFkB inh conf 97
Nc1ncnc2c1c(-c1ccc(Oc3ccccc3)cc1)cn2C1CCCC1	Peg3 promoter 71, EBV LMP1 NFkB 47, CF NFkB block 53, Shn3 3UTR inh 90 | CF NFkB inh conf 81
Cn1ccc2c(N3c4ccccc4CCc4ccccc43)cc3c(c21)C1CCC3O1 (centres undefined)	CF NFkB block 85 (no result: MITF TRPM1 inh, EBV LMP1 NFkB) | CF NFkB inh conf inactive
CCCCNc1c(-c2ccc(-c3cccc(Cl)c3)cc2)nc2ccccn12	none
CCCC(=O)N1CCN(c2ccc(NC(=O)c3cccs3)cc2Cl)CC1	none
C=C1C(=O)O[C@@]23[C@H]1CC[C@@H](C)[C@@H]2CC[C@@]1(C)O[C@@H]31	MITF TRPM1 inh 85, CF NFkB block 54 | CF NFkB inh conf 71
O=C(CCN1CCC(c2ccccc2)C1)c1ccccc1 (centres undefined)	none
C=C1CC[C@@H]2[C@](C)(CO)[C@H](O)CC[C@@]2(C)[C@@H]1C/C=C1/C(=O)OCC1O (some centres undefined)	CF NFkB block 54 | CF NFkB inh conf inactive
COc1cccc(-c2cccc(-c3nc(C(=O)NCc4ccc5c(c4)OCO5)cc4c3[C@H](CCO)N(S(=O)C(C)(C)C)C4)c2)c1 (some centres undefined)	none (no result: MITF TRPM1 inh, EBV LMP1 NFkB)
CCc1nnc(NC(=O)c2cccc(S(=O)(=O)N3CCN(C)CC3)c2)s1	none (no result: MITF TRPM1 inh)
CN1C/C(=C/c2ccncc2)C(=O)/C(=C/c2ccncc2)C1	none
O=c1cc(CN2CCN(c3ccc(Cl)c(Cl)c3)CC2)c2ccccc2o1	none (no result: MITF TRPM1 inh, EBV LMP1 NFkB)
CCOc1ccc(NCc2cc3c(C(C)(C)C)nn(-c4ccccc4)c3[nH]c2=O)cc1	CF NFkB block 55 | CF NFkB inh conf 73
O=C(NNc1ccccn1)C(c1ccccc1)c1ccccc1	none
Cc1cccc(N2CCN(C(=O)CCn3c(=S)[nH]c4cc5c(cc4c3=O)OCO5)CC2C)c1 (centres undefined)	Peg3 promoter 63, CF NFkB block 69 | CF NFkB inh conf 101
CN(Cc1c(C(=O)N/N=C/c2ccc(F)cc2)nnn1-c1nonc1N)C1CCCCC1	none
CCc1nc2c(OCc3ccc(Cl)cc3)cccn2c1N(C)C(=O)c1ccncc1	none (no result: MITF TRPM1 inh, EBV LMP1 NFkB)
Cc1cc(C)cc(NC(=O)CSc2cc(C(=O)c3nccn3C)c3ccccc3n2)c1	none
C=C1C(=O)O[C@H]2C[C@H]1[C@@H](OC(C)=O)C/C(C)=C/CC/C(C)=C\CC[C@]2(C)O	MITF TRPM1 inh 99, Peg3 promoter 89, EBV LMP1 NFkB 48, CF NFkB block 77 | CF NFkB inh conf 65
COc1cccc(S(=O)(=O)N(C)C[C@H]2OCc3cnnn3CCCC(=O)N([C@@H](C)CO)C[C@@H]2C)c1	none (no result: MITF TRPM1 inh)
Cc1cccc(NC(=O)c2cc(-c3ccc(C)s3)nc3ccccc23)n1	CF NFkB block 74 | CF NFkB inh conf 76
COc1ccccc1N(C)c1cc2c(c3c1ccn3C)C1CCC2O1 (centres undefined)	CF NFkB block 92 (no result: MITF TRPM1 inh, EBV LMP1 NFkB) | CF NFkB inh conf inactive
CCOC(=O)c1c(C)[nH]c(C)c1C(=O)COC(=O)/C=C/c1ccccc1[N+](=O)[O-]	none
COc1ccc(COC(=O)C2=C(C)NC(=O)NC2c2ccc(F)cc2)cc1 (centres undefined)	CF NFkB block 60 | CF NFkB inh conf 59
O=[N+]([O-])c1cccc(/C=N/Nc2cc(N3CCOCC3)ncn2)c1	Peg3 promoter 62, CF NFkB block 53 | CF NFkB inh conf 72
NC(=O)c1nc(-c2cccs2)nc2c1[nH]c(=O)n2-c1ccc(F)cc1	CF NFkB block 53 | CF NFkB inh conf inactive
O=C(Oc1ccc(Cl)c2cccnc12)c1cccc([N+](=O)[O-])c1	none
CCC(=O)N1CCC1(C)C(=O)Nc1ccc2c(c1)CCN2C(C)=O (centres undefined)	none (no result: MITF TRPM1 inh, EBV LMP1 NFkB)
CC(=O)c1cccc(OCC(O)CNCCc2ccc(Cl)cc2)c1 (centres undefined)	none
NC(=Nc1ccccc1)N(c1ccccc1)c1ccccc1	none
C=C1CCC[C@]2(C)C[C@H]3OC(=O)C(CNC(C)(CO)CO)[C@H]3CC12 (some centres undefined)	CF NFkB block 75 | CF NFkB inh conf inactive
COc1ccc(-c2cc(=O)oc3cc(O)ccc23)cc1	CF NFkB block 82 | CF NFkB inh conf 86
CC1(C(=O)NS(=O)(=O)c2ccccc2Cl)CCN1C(=O)CC1CCCC1 (centres undefined)	none (no result: MITF TRPM1 inh, EBV LMP1 NFkB)
CCOc1ccc(-n2c(C)c(C(C)=O)c3cc(OC(C)=O)ccc32)cc1	CF NFkB block 76 (no result: MITF TRPM1 inh) | CF NFkB inh conf 87
CCCN(CCC)c1ncnc2nc[nH]c12	EBV LMP1 NFkB 48, CF NFkB block 66 (no result: MITF TRPM1 inh) | CF NFkB inh conf 79
CC1(C)CC(=O)C(C2C3=C(CC(C)(C)CC3=O)Oc3c(Br)cc(Br)cc32)=C(O)C1 (centres undefined)	CF NFkB block 56 | CF NFkB inh conf 57
CC(=O)c1cc2c(cc1C)CCCC2(C)C	none (no result: MITF TRPM1 inh, EBV LMP1 NFkB)
Cc1sc(NC(=O)C2CC(=O)N(Cc3ccco3)C2)nc1-c1ccccc1 (centres undefined)	none (no result: MITF TRPM1 inh)
CCOc1cccc2sc(NC(=O)CCS(=O)(=O)c3ccccc3)nc12	Peg3 promoter 53, CF NFkB block 59 | CF NFkB inh conf inactive
CC(C)(C)c1ccc(C(=O)CC(Sc2ccc(Cl)cc2)C(=O)O)cc1 (centres undefined)	CF NFkB block 88 | CF NFkB inh conf inactive
COCCNC(=O)c1ccc(N2CC3CC(C2)c2cccc(=O)n2C3)c(NC(=O)c2ccccc2Cl)c1 (centres undefined)	none (no result: MITF TRPM1 inh)
